Results on 14 compounds are retold here after PubChem BioAssay (NCI).

This is part of a sample that, as a whole, favours compounds with a hit. Of some 83,000 tested, about 20% had one in any assay.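 Testing used 96-well plates and a 48-hour single-concentration exposure. Example: -40 means 40% of the starting cells died.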 Unmarked numbers belong to inactive results. The source made the active and inactive calls. The calls were made as follows: active = growth percent below 10; inactive = the rest.

In this assay the test system is SR leukemia. In words: NCI-60 one-dose screen, 48 h (100 = growth as untreated, 0 = no growth, -100 = all killed). Conditions: 10 µM unless noted.
For `O=C(Nc1ccc(-n2cc(-c3ccncc3)c(-c3ccc(Cl)c(O)c3)n2)cc1)c1cc(C(F)(F)F)cc(C(F)(F)F)c1`, the growth was 23.9%. Under `COc1ccc(C2CC(=O)c3c(O)cc(OC4OC(COC5OC(C)C(O)C(O)C5O)C(O)C(O)C4O)cc3O2)cc1O` (centres undefined) stands 130%; under `O=C(NCCNCCO)c1cc([N+](=O)[O-])cc([N+](=O)[O-])c1O`, 99.8%; under `O=Nc1ccc(O)c2ccccc12`, 11.5%. For `CC(=O)N1CCN(CCNC(=O)n2cc(-c3ccncc3)c(-c3ccc(O)c(Cl)c3)n2)CC1`, the growth is 85%. With `NC(=O)c1c(Nc2ccccc2)nn2cc(-c3nc4ccccc4s3)c(N)nc12`, the growth is 82.8%. As for `CC(O)CN(CCO)CCN(CCO)CC(C)O` (centres undefined), the growth is 89.2%. On to `COC(=O)c1ccc2[nH]c(O)c(C(=Nc3ccc(N(C)C(=O)CN4CCN(C)CC4)cc3)c3ccc(OC)cc3)c2c1`, for which the growth was -14.8% (active).

Regarding `c1ccc(C(=NNc2nc3ccccc3o2)c2ccccn2)nc1`, the growth is 11%. Consider `COC(=O)C(Cc1cnc[nH]1)N1CC(=O)N2[C@@H](c3ccccc3)SC[C@H]2C1=O` (some centres undefined), for which the growth is 106%. Take `COC(=O)c1ccc2[nH]c(O)c(C(=Nc3ccc(N(C)C(=O)CN4CCN(C)CC4)cc3)c3ccc4c(c3)OCO4)c2c1`: the growth is 0.377% (active). Regarding `Cc1ccc(NCc2cn(-c3ccc(C(=O)O)cc3)nc2-c2ccc(C(=O)O)cc2)cc1`, the growth was 103%. Under `O=C(c1ccccc1)c1ccccc1-c1ccccc1` stands 19.2%; under `CCCCCCC(C(=O)OCC)(C(=O)OCC)C1CCCCCC1`, 101%.
